aSyn yeast inh – rescues yeast growth from alpha-synuclein toxicity. Yeast expressing alpha-synuclein, growth rescue, BacTiter-Glo, 24 h. Potency, µM (highest dose often 46.1 µM), for the others: at the highest dose growth rescue (activation), hits mostly activators. 0.14% of 370,000 active. AID 652106; further: % of control where 0% means no effect; nearly all actives have a fitted effect of over 65% in size
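Readout is rescue of growth in alpha-synuclein-expressing yeast, so inhibitors of toxicity appear as activators. Growth after 24 hr at 30 deg C in galactose medium is quantified by luminescence.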
Mito fusion act – inhibitors of mitochondrial division or activators of mitochondrial fusion | Potency, µM (series often up to 46.1 µM), without a hit: at the top dose growth rescue (activation), actives largely listed as activators | AID 485298 | S. cerevisiae fusion-defective mutant growth rescue, CellTiterGlo 48 h | 0.23% of 320,000 active; further: % of control where 0% means no effect; nearly all actives have a fitted effect of over 45% in size
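Yeast fusion mutant, YPEG (non-fermentable carbon), compound, 48 h at 37C non-permissive; CellTiterGlo added, 10 min RT, luminescence read. Rescued growth = division inhibition.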
TDP43 rescue – TDP-43 toxicity inhibition in yeast; TDP-43 expressing yeast growth rescue, BacTiter-Glo, 24 h; Potency, µM (doses to about 46.1 µM), for the others: at the highest dose growth rescue (activation), actives largely listed as activators; 1.8% of 410,000 active; further: % of control where 0% means no effect; nearly all actives have a fitted effect of over 50% in size
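Cell-based yeast growth screen: TDP-43 expression induced in galactose, inoculum OD600=0.02 after raffinose pregrowth to mid-log. Read-out BacTiter-Glo luminescence at 24 hr, 30 deg C; inhibition of toxicity seen as signal increase.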
Abeta yeast res – restores growth of yeast expressing A-beta42 peptide; yeast expressing A-beta42, growth rescue, OD600, 48 h; response scale: 0% DMSO, 100% iron-clioquinol control; Potency, µM (doses to about 46.1 µM), hits mostly activators; 0.063% of 410,000 active; AID 1347071; further: nearly all actives have a fitted effect of over 55% in size
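Yeast A-beta toxicity model in growth medium with pinned compounds, 48 h at 30 C; growth read as absorbance at 600 nm. Normalized to FeCl3/clioquinol equimolar mix (positive) and DMSO (negative).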
FUS suppressor – FUS proteinopathy suppression in yeast; S. cerevisiae FUS-expressing, growth rescue, OD600, 24 h; Potency, µM (series often up to 76.6 µM), actives largely listed as activators; 0.24% of 390,000 active; AID 1347120;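 further: plate controls were DMSO vehicle for no effect and reference control for full effect; nearly all actives have a fitted effect of over 55% in size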
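Quantitative HTS measuring growth restoration of FUS-toxic yeast. Galactose-induced cells (OD 0.005) were exposed 24hr at 30C to compounds at several concentrations, then absorbance at 600 nm was recorded.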
AT treatment – candidate therapy for ataxia-telangiectasia; Potency, µM (series often up to 57.5 µM), for the others: at the top dose activation, hits mostly activators; F2112 A-T fibroblasts, KAP-1 phosphorylation AlphaLISA; neocarzinostatin DNA damage 30 min before lysis; AID 485349; 0.19% of 320,000 active; further: % of control where 0% means no effect; nearly all actives have a fitted effect of over 45% in size
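hTERT-immortalized A-T patient fibroblasts (F2112), 500 cells/well in OPTI-MEM, 1% FBS, got compounds for 60 min, then NCS for 30 min at 37C. Lysates were then assayed for phospho-KAP-1 by AlphaLISA (anti-pKAP1 donor, anti-KAP1 acceptor beads), 6 hr at 25C.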
* hit, by the source's call; i = inactive; ? = inconclusive; nt = no result shown; [ ] = another dose, or the depositor's remark. Rows were chosen to be rich in hits. Some 2.4% of all compounds tested hit in one or more screens of this group. The call rests on the fitted dose curve; in most records, active means well fitted curve in the direction sought with a large enough effect; inconclusive means small, poorly fitted or top-dose-only effect, or another doubt; inactive means no such curve, though single readings can be large; an effect the other way counts as inactive or inconclusive. Potency means the concentration at half of the fitted maximal effect.

SMILES	aSyn yeast inh	Mito fusion act	TDP43 rescue	Abeta yeast res	FUS suppressor	AT treatment
COc1ccc(C(C#N)=Cc2ccc(OC)c(OC)c2)cc1	-3.4%	nt	?	i	i	nt
Cc1ccc(S(=O)(=O)NCCc2csc(-c3cccc(F)c3)n2)cc1	nt	nt	17.8µM*	i	i	nt
Cc1ccccc1N1CCN(S(=O)(=O)c2ccc3c(c2)oc(=O)n3C)CC1	nt	nt	nt	nt	i	nt
c1ccc(-c2nnc3sc(-c4csc5c4CCCC5)nn23)cc1	1.7%	?	20µM*	i	nt	14.4%
COc1ccc(OC)c(/C=C/C(=O)N2CCCc3ccccc32)c1	12.4%	27.0%	?	i	i	-0.6%
Cc1cccc(NC(=O)COc2ccc(-c3nn(C)c(=O)c4ccccc34)cc2)c1	4.5%	6.9%	35.5µM*	i	?	-2.8%
Cc1cc2n(n1)C(c1c[nH]c3ccccc13)Nc1ccccc1-2 (stereo not drawn)	-33.1%	?	7.94µM*	i	nt	13.1%
CC(C)Cn1cc(NC(=O)N2CCN(c3ccccc3F)CC2)c2ccccc2c1=O	?	nt	19.5%	i	i	nt
Cn1cc(S(=O)(=O)c2cccc(Cl)c2)c(=O)c2cc(F)c(N3CCN(c4ccc(F)cc4)CC3)cc21	nt	nt	0.0%	i	i	nt
CCc1ccc(NC(=O)Cn2c(=O)n(CCCCC(=O)NCc3ccc4c(c3)OCO4)c(=O)c3ccccc32)cc1	nt	nt	11.6%	i	i	nt
C=CCN(CC=C)C(=S)NC(=O)c1ccc(OC)cc1	-10.0%	-3.3%	26.1%	i	i	2.2%
COc1ccc2nc(-c3ccccc3)[nH]c2c1	-18.1%	4.0%	18.5%	i	i	0.7%
O=C(NCc1ccccn1)c1cc(-c2ccccc2Cl)nc2ccccc12	5.3%	12.2%	20µM*	i	nt	-4.9%
CN(C)S(=O)(=O)c1ccc2c(c1)N(CC(=O)NCc1ccc(F)cc1)C(=O)CS2	nt	nt	14.8%	i	i	nt
CC[N+](CC)(CC)CCOc1ccc(/C=C/c2ccccc2)cc1	10.2%	-19.9%	35.5µM*	i	i	-7.9%
O=c1oc2ccccc2n1CCCOc1ccccc1Cl	nt	nt	15.8µM*	i	i	nt
O=C(Nc1cc(C(F)(F)F)ccc1-n1cncn1)c1ccc(-c2ccccc2)cc1	-4.9%	7.4%	14.1µM*	i	i	-0.3%
O=C(NC(=S)Nc1ccccc1Br)C1CCCCC1	-23.0%	nt	15.8µM*	i	nt	-6.5%
O=C(CSC1=Nc2ccccc2C2=NC(Cc3ccccc3)C(=O)N12)Nc1cccc(Cl)c1 (stereo not drawn)	nt	nt	6.5%	i	?	nt
O=C(CCCl)NC1CCCCN(Cc2ccc(OC(F)(F)F)cc2)C1=O (stereo not drawn)	nt	nt	nt	nt	i	nt
Cc1nc2c(OCCC3CCCCC3)cccn2c1N(C)C(=O)CCC1CCCC1	-50.3%	nt	35.5µM*	i	i	nt
COC(=O)C1=NN(C(=O)c2ccc(Cl)cc2)C(O)(c2ccccc2)C1 (stereo not drawn)	20µM*	-0.6%	26.8%	i	i	-3.0%
COc1cc2c(cc1NC(=O)CSc1nnc(-c3cnccn3)n1-c1ccc(C)cc1)oc1ccccc12	nt	nt	nt	nt	17.8µM*	nt
COc1ccccc1C(=O)Nc1ccccc1SCc1cc(=O)c2ccccc2[nH]1	nt	nt	4.6%	i	i	nt
CC(C)Oc1ccc(/C=C/C(=O)NCC2COc3ccccc3O2)cc1 (stereo not drawn)	2.4%	-9.4%	17.8µM*	?	i	-5.0%
SMILES	aSyn yeast inh	Mito fusion act	TDP43 rescue	Abeta yeast res	FUS suppressor	AT treatment
Cc1c(C(=O)Nc2cccnc2)oc2ccc(Br)cc12	-11.3%	16.5%	8.91µM*	i	i	-3.1%
CCNC(=S)NNC(=O)CSc1nnc(-c2ccccc2)n1-c1ccc(Cl)cc1	nt	nt	nt	nt	i	nt
Cc1cc(N2CCC[C@@H]2C)nc2ccccc12	nt	nt	nt	nt	i	nt
C#CCOCCOCCOCCNc1nc(N2CCN(C(=O)CCCCCCCCCCNC(=O)[C@H]([C@@H](C)CC)n3cc(CCCCCN)nn3)CC2)nc(N2CCN(C(=O)CCCCCCCCCCNC(=O)[C@H](CO)n3cc(CCCCCN)nn3)CC2)n1	-41.1%	-7.4%	7.7%	i	14.1µM*	7.7%
COc1coc(C(O)CN)cc1=O (stereo not drawn)	0.9%	0.4%	0.0%[0.397 µM]	i	i	13.0%
CCOc1ccc(/C=C2\SC(=S)NC2=O)cc1OC	-1.4%	-6.7%	-8.2%	i	i	-6.4%
CCN(c1ccccc1)S(=O)(=O)c1cc(C(=O)OC(C)C(=O)Nc2ccc3c(c2)OCCO3)ccc1C (stereo not drawn)	-1.9%	3.5%	-9.6%	nt	17.8µM*	4.2%
COc1cc(-n2c(C)nc3cc(C(=O)O)ccc32)cc(OC)c1OC	-0.1%	-7.8%	-1.8%	i	i	-1.5%
CS(=O)(=O)c1ncc(Cl)c(C(=O)N2CCN(c3cccc(Cl)c3)CC2)n1	9.0%	nt	12.6µM*	i	i	nt
COC(=O)C1=CN(C(C)c2ccccc2)C=C(C(=O)OC)C1c1cc(OC)c(OC)c(OC)c1 (stereo not drawn)	-7.9%	-3.7%	-15.3%	i	?	7.08µM*
Cc1noc(C)c1COc1ccccc1C(=O)N(C)Cc1ccc(C(C)(C)C)cc1	4.9%	26.2%	35.5µM*	i	i	1.0%
Cc1ccc(S(=O)(=O)N2CCC(c3nc4ccccc4o3)CC2)s1	nt	nt	nt	nt	i	nt
COc1ccc2c3n(nc2c1)CCN=C3c1cc(Cl)c(N)c(Cl)c1	-8.9%	29.8%	2.4%	i	i	6.0%
C=CCN(CC=C)C(=S)NC(=O)c1ccc(C)c(Br)c1	14.1µM*	?	?	i	nt	-5.5%
COc1ccc(-c2nn3c(-c4ccccc4)nnc3s2)cc1	0.7%	3.3%	14.1µM*	i	?	20.0%
O=C(C1CCCCC1)N1C[C@@H](n2cc(-c3ccc(F)cc3)nn2)[C@H](O)C[C@@H]1c1ccc(Cl)cc1	2.0%	nt	22.4µM*	i	i	nt
C[n+]1ccc(/C=C/c2cc[n+](C)c3ccccc23)c2ccccc21	-63.7%	nt	nt	nt	nt	nt
COc1ccc(C(O)c2nc(-c3ccc(F)cc3OC)cs2)cc1 (stereo not drawn)	0.0%	nt	22.4µM*	?	i	nt
CCOc1ccc(NC(=S)NC(=O)c2c(Br)cnn2C)c([N+](=O)[O-])c1	-4.4%	?	15.8µM*	i	i	-2.0%
CC1(C)CC2(CCCN(C(=S)Nc3ccccc3)C2)CCO1 (stereo not drawn)	3.4%	-4.3%	0.5%	i	i	20µM*
Nc1c(Cl)ncnc1N/N=C/c1ccccn1	-31.9%	?	-62.5%	i	i	-2.2%
CCOc1ccc(NC(=S)NC(=O)c2c(Cl)cnn2CC)c([N+](=O)[O-])c1	2.3%	14.5%	4.7%	i	nt	3.4%

Screening data from PubChem BioAssay.
